# Reference: PubChem BioAssay AID2018 (Sanford-Burnham Center for Chemical Genomics, 2009)
# Out of some 1,200 compounds screened, about 600 (50%) were called active. The set was probably picked from earlier hits. This is one part of the list. Results with a measured potency or affinity are listed apart. Unmarked numbers belong to inactive results. Cut-off read from the data, not from the text of the source: active = inhibition above about 42%; inactive = the rest.
# Target: SUMO-conjugating enzyme UBC9 (Homo sapiens) (UniProt P63279)
# Sequence (P63279 whole entry, looked up): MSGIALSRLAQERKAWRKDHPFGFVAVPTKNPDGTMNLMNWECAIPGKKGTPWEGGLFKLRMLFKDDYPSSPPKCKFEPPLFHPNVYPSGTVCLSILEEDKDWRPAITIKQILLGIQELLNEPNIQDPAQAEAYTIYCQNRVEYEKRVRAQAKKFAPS
# Assay: SUMOylation inhibitor hit validation, confirmation, SUMOylation inhibitor project, biochemical, AlphaScreen (AID 2018)
# Conditions: AlphaScreen in vitro SUMOylation assay; at 35 µM; hits give high values
row,SMILES,inhibition
1,O=C(O)c1ccc(C(=O)Nc2cccc3ccccc23)c(C(=O)O)c1,12.5%
2,O=C1c2nc3cc(-c4ccco4)[nH]n3c(=O)c2CN1C1CCCCC1,6.6%
3,CN(C(=O)CSc1nnc(NCc2ccccc2)s1)C1CCS(=O)(=O)C1 (stereo not given),12.1%
4,N#Cc1sc2nc(-c3ccccc3)cc(-c3ccco3)c2c1N,96.1% (active)
5,COCCn1c(N)c(C#N)c2nc3ccccc3nc21,29.5%
6,N#CCCN(Cc1cccnc1)C(=S)NC1CC2C=CC1C2 (stereo not given),-4.1%
7,Cc1[nH]n(-c2ccccc2)c(=O)c1C(c1ccc(C(=O)O)cc1)c1c(C)[nH]n(-c2ccccc2)c1=O,41.6%
8,COc1ccccc1NC(=O)Nc1ccnn1Cc1cccs1,16.5%
9,Oc1oc(-c2ccccc2)nc1C=Nc1cccc2ccccc12,-77.5%
10,Clc1ccc(C2=CSC3=Nc4cccc5cccc(c45)N23)cc1,101% (active)
11,CC(C)c1ccc(NC(=O)C[n+]2ccn(C3=C([O-])c4ccccc4C3=O)c2)cc1,61.2% (active)
12,FC(F)(F)c1ccccc1NC(=S)Nc1cccc2cnccc12,18.9%
13,CCOC(=O)CCc1c(C)c(C#N)c2[nH]c3ccccc3n2c1=O,73.9% (active)
14,Oc1ccc(/C=N/Nc2cc(N3CCCC3)nc(N3CCCC3)n2)cc1,82.3% (active)
15,O=C(Nc1ccccc1F)Nc1cc(S(=O)(=O)N2CCOCC2)ccc1N1CCCC1,13.5%
16,O=C(CSc1nnc(SCc2ccccc2)s1)N/N=C/C=C\c1ccco1,65% (active)
17,COc1ccc2c(c1)Cc1sc(NC(=O)c3ccccc3)nc1-2,34.5%
18,CC(Nc1cccc2ccccc12)C(=O)N/N=C/c1ccccn1 (stereo not given),-4.4%
19,Cc1ccc(O)c(CNc2cccc3cccnc23)c1,49.6% (active)
20,Fc1cccc(Cl)c1C1Nc2cccc3cccc(c23)N1,53.9% (active)
21,Nc1ccc2nn(-c3ccccc3)nc2c1,68.1% (active)
22,COc1cc2c(C#N)c(N3CCN(C)CC3)nc(N)c2c(N)n1,21.5%
23,O=C(NCc1ccccc1)Nc1cccn(Cc2c(F)cccc2Cl)c1=O,-15.7%
24,CCC(C)(C)n1nnnc1CN(Cc1cc2cc(OC)c(OC)cc2[nH]c1=O)C1CCCC1,2.2%
25,O=C(Nc1ccc2nsnc2c1)N1CCCCC1,2.3%

row,SMILES,inhibition
1,Cc1onc(-c2ccccc2Cl)c1C(=O)NCc1ccco1,32.5%
2,COCCN(CCOC)S(=O)(=O)c1ccc(C(=O)Nc2nc3c(s2)CCc2ccccc2-3)cc1,30.1%
3,C=CCn1c(NC(=O)c2ccc(Br)o2)c(S(=O)(=O)c2ccccc2)c2nc3ccccc3nc21,65.4% (active)
4,COCCn1c(N)c(C(=O)OCc2ccccc2)c2nc3ccccc3nc21,-26.1%
5,Nc1c(C(=O)Nc2ccccc2)sc2nc(-c3ccco3)ccc12,-10.2%
6,CC(=O)Oc1ccc2cc(-c3nc4ccccc4n3C)c(=O)oc2c1,-26.3%
7,O=C1C=C(O)c2c(O)cccc2C1=O,43.1% (active)
8,Cc1cc(/C=C2\SC(=S)NC2=O)c(C)[nH]1,65.4% (active)
9,COCCNC(=O)c1c(N)n(CCC2=CCCCC2)c2nc3ccccc3nc12,4.1%
10,O=C(O)CCC(=O)Nc1ccccc1C(=O)Nc1ccccc1,-5.9%
11,COc1ccc(Cc2n[nH]c(=S)n2NC(=O)Nc2ccc(Cl)c(Cl)c2)cc1,24.4%
12,COc1ccc(-n2nc3cc(C)c(N)c(Br)c3n2)cc1,18.3%
13,COc1ccc(S(=O)(=O)C(C#N)c2nc3ccccc3nc2N2CCC(C)CC2)cc1 (stereo not given),15.7%
14,COc1ccc2c(C)c(C(=O)NCC(C)O)oc2c1OC (stereo not given),6.4%
15,CN(C)c1cccc2c(S(=O)(=O)N3CCCC3)cccc12,-26.8%
16,Cn1c(=O)cc(C(=O)N/N=C/c2ccc(Cl)cc2)[nH]c1=O,-20.2%
17,Cc1cc(C)c(C(N)=O)c(Nc2cccc3ccccc23)n1,24.4%
18,Cc1ccc(/C=c2\sc3nc(-c4ccco4)nn3c2=O)o1,83.3% (active)
19,O=c1c2ccccc2oc2cc(NCCCN3CCOCC3)ccc12,-1.4%
20,O=C(NC(=S)Nc1cccc2c(O)cccc12)c1ccccc1[N+](=O)[O-],16.6%
21,Cc1cc2c(NC(=O)Nc3ccc(C(C)(C)C)cc3)cccc2nn1,15.3%
22,O=C(O)c1cc(-c2ccco2)nn1-c1ccc(Cl)cc1,54.7% (active)
23,Cn1c(=O)c2cc(NCc3ccccc3)nnc2n(C)c1=O,12.8%
24,COc1cccc(-c2[nH]nc3c2C(c2ccsc2)C(C#N)=C(N)O3)c1 (stereo not given),24.1%
25,CCC(=O)OCCNc1cc(Sc2nccn2C)c2nonc2c1[N+](=O)[O-],24.5%

row,SMILES,inhibition
1,CCN(CC)CCNS(=O)(=O)c1ccc2c3c(cccc13)C(=O)N2,-8.8%
2,CCN(CC)c1cc(Cl)c2nonc2c1N,16.4%
3,Cc1ccc(-c2cc(C(=O)N/N=C/c3ccc([N+](=O)[O-])o3)c3ccccc3n2)o1,30.3%
4,CN(C)/C=C1/Oc2c(ccc3ccccc23)C1=O,-1.2%
5,Oc1cccc2c(NC(=S)Nc3ccc(OC(F)F)cc3)cccc12,27.3%
6,COc1ccc(Br)cc1C1CC(=O)N2CN(Cc3ccccc3)CSC2=C1C#N (stereo not given),29.1%
7,CCn1c(NC(=O)c2ccccc2)nc2ccccc21,73% (active)
8,CCN(CC)C(=O)c1sc2nc(-c3ccncc3)[nH]c(=O)c2c1C,0.7%
9,[O-]/C(=C(\C(=S)Nc1cccc2ccccc12)[n+]1cccc(CO)c1)c1ccc(Cl)s1,31.7%
10,CC(C)Cn1c(N)c(C(=O)NCc2cccs2)c2nc3ccccc3nc21,-100%
11,O=S(=O)(Nc1ccc2c(c1)nc1n2CCN(Cc2ccccc2)C1)c1ccccc1,-3.3%
12,CC1CCN(C2=C(NS(=O)(=O)c3ccc(Br)cc3)C(=O)c3ccccc3C2=O)CC1,94% (active)
13,O=[N+]([O-])c1cc(C=Nc2cccc3c(O)cccc23)ccc1Cl,33.8%
14,CC1CCN(CCCn2c(=S)[nH]c3ccc(N4CCOCC4)cc3c2=O)CC1,-13.8%
15,O=C(O)CSc1cc(C(=O)c2ccccc2O)cn2c(=O)c3c(-c4ccccc4)csc3nc12,99.2% (active)
16,Fc1ccc(NC(=S)Nc2cccc3cnccc23)cc1,9.9%
17,CCOc1cc(CNc2ccc(N3CCN(C(C)=O)CC3)cc2)cc(Br)c1OC,45.3% (active)
18,COc1cccc(OC)c1C(=O)N1CCNCC1,-1.1%
19,Cc1cnc(C(=O)OCC(=O)c2ccc(F)cc2)cn1,1.5%
20,COc1ccc(NC(=O)N2c3ccc(OC)cc3C(C)=CC2(C)C)cc1,28.1%
21,Cc1nc2ccc(NC(=O)NCc3ccco3)cc2s1,-8.1%
22,COc1ccc(S(=O)(=O)/N=C2/NC(=O)/C(=C\c3ccco3)S2)cc1,40.6%
23,Cc1cc(=O)n2[nH]c(N)c(N=Nc3ccccc3F)c2n1,12.9%
24,Cc1cc(/C=N/n2c(COc3ccccc3C)nc3ccccc3c2=O)c(O)c([N+](=O)[O-])c1,102% (active)
25,CCc1cc2c(=O)nc3n(c2s1)Cc1ccccc1/C3=C(/O)c1cccc([N+](=O)[O-])c1,16.9%

row,SMILES,inhibition
1,O=[N+]([O-])c1cc2c(cc1/C=N/n1c(-c3ccccn3)n[nH]c1=S)OCO2,82.5% (active)
2,O=C(N/N=C/c1ccc(N2CCOCC2)cc1)c1ccccc1NS(=O)(=O)c1cccs1,17.4%
3,Oc1ccc(C=Nc2cccc3ncccc23)c(O)c1,27.7%
4,Cc1oc2c(c(C)cc3oc(=O)c(CC(=O)N[C@@H](C)C(=O)O)c(C)c32)c1C,-7%
5,Cc1cc(-c2csc(N)n2)c(C)n1Cc1ccco1,21.9%
6,COc1ccc(Br)cc1CNc1ccc(O)cc1,63.1% (active)
7,COc1ccc(C2=NN(C(=O)c3cccs3)C(c3ccccc3O)C2)cc1 (stereo not given),27.7%
8,Cn1c(C(=O)N2CCN(C(=O)c3ccco3)CC2)cc2c(=O)n3ccccc3nc21,-14.7%
9,Nc1ccc2c(c1)sc1ccccc12,20.5%
10,CC1=NN(c2ccccc2)C(=O)/C1=C/c1cccs1,40.6%
11,CCCCCC(=O)Nc1ccc(-c2cn3cccnc3n2)cc1,10.6%
12,O=C(Nc1ccccc1)c1ccccc1CCc1ccccc1,-9.6%
13,NCCSc1c(-c2ccccc2)[nH]c2ccccc12,4.2%
14,CC1=NN(c2ccccc2)C(=O)/C1=C\c1ccc(Br)s1,75% (active)
15,COc1ccc2c(c1)Cc1sc(NC(=O)c3ccco3)nc1-2,40.3%
16,Cc1ccc(C(=O)c2c3ccc(N)cc3nn2CCC(N)=O)cc1,38.2%
17,O=C(N/N=C/c1cc(Cl)cc([N+](=O)[O-])c1O)c1ccccc1NS(=O)(=O)c1cccs1,101% (active)
18,NC(=O)N/N=C/c1ccc2cccc(OCc3ccccc3)c2n1,31.5%
19,COc1ccc(-c2csc(NC(=S)NC(=O)/C=C/c3ccco3)n2)cc1OC,74.2% (active)
20,N#CC1=C(SCC(=O)NC23CC4CC(CC(C4)C2)C3)NC(=O)C(C#N)C12CCCCC2 (stereo not given),-21.2%
21,Nc1ccc2nn(-c3cccc4ccccc34)nc2c1,43.5% (active)
22,O=[N+]([O-])c1cc([N+](=O)[O-])c2nonc2c1Nc1ccc(O)cc1,37.6%
23,O=C(Cn1nnc2ccccc21)NCc1ccccc1,4.8%
24,CCOC(=O)N1CCc2c(sc3c2c(=O)n(Cc2ccccc2)c(=O)n3CC(=O)NCCOC)C1,15.2%
25,O=C(CNc1ccc2ccccc2c1)N/N=C/c1cc2ccccc2nc1Cl,37.3%
